Test results reported in article PMC4552634, “A New Set of Chemical Starting Points with Plasmodium falciparum Transmission-Blocking Potential for Antimalarial Drug Discovery” (PLoS ONE, 2015).
About 3,200 (25%) of roughly 13,000 compounds showed an effect of 50% or more. The list shows a part of the results.

tested on: P. falciparum stage V gametocytes; parameters: BacTiter-Glo ATP luminescence viability of purified stage V gametocytes in 384-well plates, per cent inhibition versus DMSO; conditions: 48 h, 5 µM; inhibitor

SMILES	% Inhibition
COc1ccc2c(NCCc3ccccc3)cc(-c3ccccc3)nc2c1 [TCMDC-138992]	28.49%
Cc1cc(N2CCCC2)nc(Nc2ccc(NC(=O)c3ccc(Br)o3)cc2)n1 [TCMDC-124708]	-0.4475%
Fc1ccc2nc(-c3ccc(-c4cccc(CN5CCC(CCN6CCCCC6)CC5)c4)cc3)[nH]c2c1 [TCMDC-133933]	114%
O=C(Nc1cccc(C(F)(F)F)c1)c1cccc(S(=O)(=O)NC2CCN(CC3CCCCC3)C2)c1 (stereo not shown) [TCMDC-132487]	9.75%
Cc1nc2c(-n3cc(Cn4ccnc4)c4ccccc43)ncnc2n1-c1ccc(Cl)cc1Cl [TCMDC-136514]	37.26%
CCCC(=O)Nc1ccc(OCCCCN(CC(C)(C)C)c2ccc(C#N)c(C(F)(F)F)c2)cc1 [TCMDC-132784]	-2.311%
COc1cc(NC(=O)Nc2ccnc3ccccc23)cc(OC)c1 [TCMDC-139446]	84.12%
CC[C@H]1CN2CC[C@@H]1C[C@H]2[C@H](O)c1cc(N2CCC(c3ccccc3)CC2)nc2ccc(OC)cc12 [TCMDC-141435]	91.21%
Cc1cc(NN=Cc2ccccn2)c2cc(F)ccc2n1 [TCMDC-142020]	16.37%
Cc1cc(OCCCN2CCC(NS(=O)(=O)c3ccc(C(F)(F)F)cc3)CC2)c2ccccc2n1 [TCMDC-136277]	-32.21%
COc1ccc(Nc2nccc(N3CCC(NC(=O)C(C)c4ccc(Cl)cc4)CC3)n2)cc1 (stereo not drawn) [TCMDC-133633]	29.63%
COc1ccc2nccc([C@@H](O)CN3CCC(NCc4cc5cc([N+](=O)[O-])ccc5[nH]4)CC3)c2c1 [TCMDC-140693]	14.13%
CS(=O)(=O)c1ccc(CCNCc2ccc(-c3ccc(CN(C(=O)c4cccc(C#N)c4)C4CCN(Cc5ccccc5)CC4)cc3)nc2)cc1 [TCMDC-141518]	63.72%
COc1ccc(CNCc2ccc(F)cc2)cc1-c1ccc(S(=O)(=O)NCCN2CCCC2)s1 [TCMDC-132297]	108.7%
O=C(CCn1c2ccccc2c2ccccc21)NN=Cc1ccco1 [TCMDC-125735]	-6.333%
Cn1nc(-c2cccc(CNCCc3cccs3)c2)c2cnc(NC3CCCC3)nc21 [TCMDC-135031]	12.01%
O=S(=O)(NC1CCN(c2ccnc3cc(Cl)ccc23)C1)c1cccs1 (stereo not shown) [TCMDC-133398]	1.762%
Cn1cc(Br)c(-c2cccc(Nc3ccnc4cc(-c5nccs5)ccc34)c2)n1 [TCMDC-138333]	50.96%
CCOC(=O)NC1=NC(C)(C)N(OCc2ccc(Cl)c(Cl)c2)C(NC(=O)OCC)=N1 [TCMDC-131729]	1.326%
CN(C)CCN1CCN(Cc2ccc(-c3cccc(-c4nc5ccccc5[nH]4)c3)cc2)CC1 [TCMDC-133795]	73.83%
COc1cccc2cc(C(=O)N[C@@H](CC(C)C)C(=O)N[C@H](C=NN3CCOC3=O)Cc3ccccc3)oc12 [TCMDC-136074]	-0.683%
CNCCNCc1cccc(-c2cccc(-c3nc4ccc(F)cc4[nH]3)c2)c1 [TCMDC-132840]	70.05%

SMILES	% Inhibition
O=S(=O)(c1cccc2cccnc12)N1CCN(C2CCCCC2)CC1 [TCMDC-123840]	8.014%
CCCNCc1ccc(-c2ccc(CN(Cc3ccc4c(c3)OCO4)C(=O)Cc3cccnc3)cc2)nc1 [TCMDC-141529]	106.5%
Cc1ccc(NC(=S)NC2CCN(CCCCCNC(=O)/C=C/c3ccc(Cl)c(Cl)c3)CC2)cc1Cl [TCMDC-135901]	122.2%
O=C(Nc1ccc(C(F)(F)F)cc1)N[C@H]1CCN(CCCCCNC(=O)C2CC2c2ccc(Cl)c(Cl)c2)C1 (stereo partly shown) [TCMDC-136272]	93.26%
Cc1sc2nc(CSc3ccccc3)nc(N3CCN(CC(=O)NC4CC4)CC3)c2c1C [TCMDC-125266]	47.29%
NC1CCN(Cc2cccc(-c3ccc(-c4nc5ccc(F)cc5[nH]4)cc3)c2)C1 (stereo not shown) [TCMDC-133853]	40.4%
O=C(NCCCCCN1CCCN(C(=O)Nc2ccc(F)c(C(F)(F)F)c2)CC1)C1CC1c1ccc(Cl)c(Cl)c1 (stereo not drawn) [TCMDC-136254]	10.75%
Cc1nc(Nc2ccc(F)cc2)nc(N2CCc3ccccc3C2C)c1CO (stereo not shown) [TCMDC-141074]	-64.94%
CCc1nc(N)nc(N)c1-c1ccc2c(c1)CCCC2 [TCMDC-137366]	1.403%
O=C(/C=C/c1ccc(Cl)cc1)NCCCCCN1CCCN(C(=O)Nc2cccc(Cl)c2)CC1 [TCMDC-136102]	-54.14%
COc1cc(OC)c2c(C)cc(NCCCn3ccnc3)nc2c1 [TCMDC-125762]	61.26%
O=C(/C=C/c1ccc(Cl)c(Cl)c1)NC1CCC(CN2CCC(c3nc4ncccc4[nH]3)CC2)CC1 (stereo not shown) [TCMDC-140264]	5.039%
Cc1cnc(C(=O)Nc2ccc(-c3cccc(-c4nc5ccccc5[nH]4)c3)cc2)cn1 [TCMDC-137026]	-17.4%
O=C(Nc1cccc(-c2ccc(-c3nc4ccc(C(F)(F)F)cc4[nH]3)cc2)c1)c1cnc[nH]1 [TCMDC-136938]	-50.65%
COc1ccc2nccc(NC(=O)N3CCC(NCCOc4cc(F)cc(F)c4)CC3)c2n1 [TCMDC-140666]	29.69%
Cc1nc(-c2ccc(-c3ccc(C(=O)Nc4ccc(I)c(OCC5CCCN5C)c4)cc3)c(C)c2)no1 (stereo not drawn) [TCMDC-139110]	-18.97%
CNC(=O)C1Cc2c([nH]c3ccc(Br)cc23)C2(CCN(CCc3ccccc3)CC2)N1 (stereo not shown) [TCMDC-141185]	-21.04%
Nc1ccc(Oc2ccc(Cc3cnc(N)nc3N)cc2)cc1 [TCMDC-137904]	-3.731%
Cc1cnc(CCNC(=O)c2cc(-c3ccc(Cl)cc3)cs2)[nH]1 [TCMDC-133804]	0.312%
Cc1cc(CNCCCCCCCNCc2ccc(Cl)cc2)ccc1O [TCMDC-140417]	-6.741%
COc1cccc2cc(C(=O)N[C@@H](CC(C)C)C(=O)N[C@H](C=NN3CCOC3=O)CC(C)C)oc12 [TCMDC-136064]	12.6%
